# From PubChem
# MCF10A rereplic = DNA re-replication induction in MCF 10a cells | MCF 10A DNA re-replication, Hoechst nuclear intensity, 48 h | 2.9% of 350,000 active | Potency, µM (top dose mostly 46.1 µM), for the others: top-dose activity, positive = re-replication, actives largely listed as activators; also: % of control where 0% means no effect; nearly all actives have a fitted effect of over 50% in size
# KB-3-1 cytotox = kills parental KB-3-1 adenocarcinoma cells. KB-3-1 viability, CellTiter-Glo ATP luminescence, 72 h. 1.4% of 400,000 active. Potency, µM (highest dose often 46.1 µM), hits mostly cytotoxic; also: % is scaled to controls: 0 for no effect and ±100 for the full control effect; nearly all actives have a fitted effect of over 60% in size
#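 Cytotoxicity in the drug-sensitive parental line KB-3-1 was scored as loss of CellTiter-Glo luminescence following 72 h incubation with compound. Values come from curve fitting of normalized concentration-response data.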
# KB-V1 cytotox = KB-V1 MDR subline cytotoxicity | AID 1347076 | Potency, µM (titrated, usually from 46.1 µM), usual class: cytotoxic | KB-V1 MDR cells viability, CellTiter-Glo, 72 h | 3.4% of 400,000 active; also: % is scaled to controls: 0 for no effect and ±100 for the full control effect; nearly all actives have a fitted effect of over 60% in size
#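 KB-V1 cells (P-gp-expressing MDR subline of KB-3-1) in phenol-red-free DMEM with 10% FBS were exposed to library compounds over a concentration series for 72 h at 37 degrees C. Viability read by CellTiter-Glo luminescence; concentration-effect curves fitted after normalization.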
# RGS4 inh = inhibitors of human regulator of G protein signaling 4; 0.039% of 390,000 active; Transcreener GDP fluorescence polarization, RGS4-accelerated GTP hydrolysis; Potency, µM (titrated, usually from 114 µM), without a hit: at the highest dose activity change, negative = inhibition, most hits filed as inhibitors; P49798; also: % is scaled to controls: 0 for no effect and ±100 for the full control effect; nearly all actives have a fitted effect of over 75% in size
# Target sequence (P49798 whole entry, looked up): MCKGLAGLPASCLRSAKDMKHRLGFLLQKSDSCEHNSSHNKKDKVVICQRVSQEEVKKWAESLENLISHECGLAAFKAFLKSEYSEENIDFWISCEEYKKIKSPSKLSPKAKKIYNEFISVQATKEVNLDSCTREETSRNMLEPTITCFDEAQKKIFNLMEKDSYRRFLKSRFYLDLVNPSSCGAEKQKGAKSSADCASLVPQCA
#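 MLSMR compounds (23 nl, pin-transferred) preincubated 10 min at room temperature with a 500nM (2x) first reagent, then RGS4 at 900nM (2x) plus Transcreener GDP mix added; fluorescence polarization (620/688 nm) read before and after 90 min at 30 °C.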
# SW480 rerep = inducers of DNA re-replication in SW480 colon cancer cells; SW480 DNA re-replication, Hoechst DNA content imaging, 48 h; Potency, µM (titrated, usually from 46.1 µM), for inactives: at the highest dose re-replication activation, actives largely listed as activators; 1.8% of 340,000 active; AID 624297; also: % of control where 0% means no effect; nearly all actives have a fitted effect of over 55% in size
#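 First, 250 cells per well were seeded. Next, compound or vehicle (23 nL) was pinned in, plates sat 48 hr at 37 C. Finally Hoechst was added for 40 min before fluorescence scanning.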
# TSG101-PTAP inh = blocks PTAP/TSG101 interaction to inhibit HIV-1 budding. Fluorescence polarization, FITC-PTAP peptide / Tsg101 binding. 340,000 tested, under 10 active. Q99816. AID 493005. Potency, µM (top dose mostly 115 µM), for inactives: at the highest dose activity change, negative = inhibition, usual class: inhibitors; active = well fitted inhibition curve with a large enough effect in the main read-out, with a control signal flat, not every such curve was filed as active; inconclusive = small, poorly fitted or top-dose-only effect, or effect the other way, or a change in a side signal; inactive = no such curve, though single readings can be large or run the other way; also: % of control where 0% means no effect
#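 Fluorescence anisotropy tracks displacement of a FITC-tagged PTAP peptide (50 nM) from the Tsg101 binding domain (10 uM), following a 20 min room-temperature incubation at pH 7.5.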
# Numbers without * were called inactive; i = inactive; ? = inconclusive; . = no result given. A selection: hits, their analogues and other compounds. The true share with any hit is near 6.6%. Unless noted, calls follow the shape of the dose curve; as a rule, active = well fitted curve in the direction sought with a large enough effect; inconclusive = small, poorly fitted or top-dose-only effect, or another doubt; inactive = no such curve, though single readings can be large; an effect the other way counts as inactive or inconclusive. Potency is read from the fitted curve at half-maximal effect.
SMILES,MCF10A rereplic,KB-3-1 cytotox,KB-V1 cytotox,RGS4 inh,SW480 rerep,TSG101-PTAP inh
CC1CCN(C(=O)C2COc3ccccc3C2)CC1 (stereo not given),.,i,?,-5%,.,.
Cc1cc(C)nc(SCC(=O)Nc2ncc(Cc3cccc(Cl)c3)s2)n1,?,i,4.6µM*,-40%,1%,0%
CN[C@H]1C[C@H]2c3[nH]c4ccc(-c5ccc(OC)cc5)cc4c3CCN2C(=O)[C@H]1[C@H](C)O,.,5.8µM*,?,.,.,.
Cc1ccc(OCC(=O)N2CCN(C(=O)Cc3ccccc3)CC2)cc1,-10%,i,i,-7%,?,0%
NC(=O)N/N=C/c1sc(N2CCCCC2)nc1-c1cccs1,23µM*,i,?,-5%,21µM*,1%
COc1ccc(C(=O)Nc2ccc3[nH]ccc3c2)cc1,?,16µM*,16µM*,-19%,?,2%
CC1=C(C(=O)Nc2ccc(Cl)cc2)C(C(C)C)n2nc(SCc3ccc(Cl)cc3)nc2N1 (stereo not given),.,i,i,4%,.,.
N#C/C(=C(/O)c1ccc2c(c1)OCO2)c1nc2cc(C(F)(F)F)ccc2s1,10%,15µM*,?,0%,?,-1%
CCOc1ccc(C(=O)Nc2ccccc2C(=O)OCc2cc(=O)n3nc(C4CC4)sc3n2)cc1,.,i,i,1%,.,.
O=C(CNC(=O)C1CCCCC1)OCCOc1ccccc1,.,i,i,-6%,.,.
CCCCc1nc(Cl)c(C#N)c2c1CSC(C)(C)C2,23µM*,i,i,18%,?,-4%
CCCN(CCC)CCCNC(=O)C1CCN(c2nc3ccc(CC)cc3s2)CC1,.,.,.,-1%,.,.
O=C(c1ccc(Cl)cc1)c1oc2ccccc2c1CS(=O)c1ccc(Cl)cc1 (stereo not given),20%,i,21µM*,-21%,-2%,-2%
O=S(=O)(c1cccc(C(F)(F)F)c1)n1c(/C=C/c2ccccc2)nc2ccccc21,.,.,.,4%,.,.
CCCN(CCC)CC(O)Cn1cc(/C=C/C(=O)c2cccs2)c2ccccc21 (stereo not given),?,?,?,19%,16µM*,20%
O=C(OCc1ccco1)c1ccc2c(c1)N(Cc1ccc([N+](=O)[O-])cc1)C(=O)c1ccccc1S2,.,i,?,-13%,.,.
COc1cc2c(cc1OC)CN(C(=O)CCC(=O)c1ccc(F)cc1)CC2,?,16µM*,?,8%,?,-2%
Cc1cc(C)c(NC(=O)c2sc3nc(C)cc(C)c3c2NC(=O)c2ccccc2)c(C)c1,.,.,.,-5%,.,.
CCCOc1ccc(/C=N/NC(=O)CSCc2ccc([N+](=O)[O-])cc2)cc1OCC,0%,i,16µM*,-33%,-3%,-3%
COc1ccc(/C=C2\C=Cc3ccccc32)cc1OC,.,i,i,.,.,.
O=C(c1ccc(N2CCN(C(=O)c3ccccc3Br)CC2)cc1)c1cccc(F)c1,?,?,5.8µM*,3%,12%,0%
CN1C/C(=C/c2cccnc2)C(=O)/C(=C/c2cccnc2)C1,15µM*,?,15µM*,?,?,-2%
Cc1cccn2c(=O)c(C(=O)NCCc3ccc(S(N)(=O)=O)cc3)c(O)nc12,.,i,i,16%,.,.
COCCNC(=O)/C(C#N)=C/c1c(N2CCN(c3cccc(Cl)c3)CC2)nc2c(C)cccn2c1=O,0%,i,i,?,?,3%
